# Measurements taken from PubChem BioAssay (Tox21).
# Values joined by “and” are separate entries in the source; they are usually repeats but may differ in a detail not shown here. Equal values may be shown once. A number with no mark means an inactive call. Inconclusive results are not listed. Where a call stands in place of a potency, no number is given. Active and inactive are the calls of the source. Unless noted, calls come from the whole dose curve; as a rule, active = well fitted curve in the direction sought with a large enough effect in the repeat runs; inconclusive = weak or mixed curves; inactive = no such curve, though single readings can be large; an effect the other way counts as inactive or inconclusive.
# How the values were obtained:
# [1] = qHTS assay to identify small molecule antagonists of the sonic hedgehog signaling (Shh) pathway (AID 1259369; calls by dose curve; note: nearly all actives have a fitted effect of over 45% in size; note: potency is the fitted concentration of half-maximal effect)
# Procedure, shortened: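 Luminescence readout: firefly Luc under Gli1 response element in 3T3Gli1-Luc cells (NIH/3T3 clone). Antagonist mode, stimulation by conditioned medium; compound exposure 24hr at 37 C, 5% CO2.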
# [2] = qHTS assay to identify small molecule agonists of the androgen receptor (AR) signaling pathway in the presence of an antagonist - cell viability counter screen (AID 1259379);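 note: MDA-kb2 human breast cancer cells carrying an MMTV luciferase reporter; series mostly up to about 92 µM; nearly all actives have a fitted effect of over 25% in size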
# Procedure, shortened: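 Viability counter screen: CellTiter-Fluor fluorescence, measured in the same wells as the luciferase read-out. MDA-kb2 cells, 3,000/well, with nilutamide at 3.0uM final and compounds at 15 concentrations, 16 hr at 37C, 0% CO2.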
# [3] = qHTS assay to identify small molecule agonists of the estrogen receptor beta (ER-beta) signaling pathway - cell viability counter screen (AID 1259380); note: nearly all actives have a fitted effect of over 30% in size
# Procedure, shortened: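 Luminescence read-out (CellTiter-Glo, 30 min, room temp) taken in the same wells as the beta-lactamase reporter assay; ER-beta-UAS-bla HEK293T cells exposed to DMSO-dissolved compounds for 16 hr at 37C in 2% charcoal-stripped FBS medium.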
# [4] = qHTS assay to identify small molecule antagonists of the estrogen receptor beta (ER-beta) signaling pathway - cell viability counter screen (AID 1259382);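 note: HEK293T cells carrying ER-beta-UAS-bla reporter stimulated with estradiol; series mostly up to about 92 µM; nearly all actives have a fitted effect of over 55% in size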
# Procedure, shortened: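 Luminescent ATP read-out (CellTiter-Glo, 30 min, RT) taken in the same wells as the bla reporter assay. HEK293T ER-beta-UAS-bla cells in 2% charcoal-stripped FBS were exposed to compounds with 1nM E2 for 16 hr at 37C.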
# [5] = biological target: Estrogen receptor (Homo sapiens) (UniProt P03372); experiment: qHTS assay to identify small molecule agonists of the estrogen receptor alpha (ER-alpha) signaling pathway in the presence of an antagonist (AID 1259383; calls by dose curve; note: nearly all actives have a fitted effect of over 15% in size; note: potency is the fitted concentration of half-maximal effect; for activation: top concentration of the series differs between compounds)
# Sequence of Estrogen receptor (Homo sapiens) (P03372 whole entry, looked up): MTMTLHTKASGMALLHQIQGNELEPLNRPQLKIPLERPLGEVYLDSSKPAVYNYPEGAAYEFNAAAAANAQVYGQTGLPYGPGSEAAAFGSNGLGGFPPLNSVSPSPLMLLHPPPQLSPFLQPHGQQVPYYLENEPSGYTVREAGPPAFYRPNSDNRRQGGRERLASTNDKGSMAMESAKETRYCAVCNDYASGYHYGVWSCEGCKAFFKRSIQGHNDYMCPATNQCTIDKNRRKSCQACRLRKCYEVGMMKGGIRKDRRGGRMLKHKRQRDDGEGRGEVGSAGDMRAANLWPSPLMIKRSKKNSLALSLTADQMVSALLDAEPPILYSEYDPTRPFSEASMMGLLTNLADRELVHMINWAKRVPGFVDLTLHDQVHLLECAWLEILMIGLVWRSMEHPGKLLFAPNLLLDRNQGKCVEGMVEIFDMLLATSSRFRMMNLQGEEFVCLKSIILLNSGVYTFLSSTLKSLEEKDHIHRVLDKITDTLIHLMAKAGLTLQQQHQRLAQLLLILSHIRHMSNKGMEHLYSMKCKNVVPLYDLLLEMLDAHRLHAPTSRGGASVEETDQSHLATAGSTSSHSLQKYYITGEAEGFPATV
# Procedure, shortened: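 Luciferase luminescence (ONE-Glo, 30min at room temperature) measured in VM7Luc4E2 cells after 22hr compound exposure at 15 concentrations, with 10.0nM ICI-182,780 final present; cells express endogenous ER-alpha and carry four EREs upstream of luciferase.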
# [6] = qHTS assay to identify small molecule agonists or antagonists of the thyroid stimulating hormone receptor (TSHR) signaling pathway - wild type cell line counter screen (AID 1259384; calls by dose curve)
# Procedure, shortened: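 Wild-type Hek293 cells, 800/well, 18 h at 37C, then compound with Ro20-1724 for 30 min RT. cAMP by HTRF (cAMP-d2/anti-cAMP cryptate), 1 h RT, fluorescence read. 15 concentrations, triplicates.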
# [7] = biological target: Thyrotropin receptor (Homo sapiens) (UniProt P16473); experiment: qHTS assay to identify small molecule antagonists of the thyroid stimulating hormone receptor (TSHR) signaling pathway (AID 1259385; calls by dose curve; note: nearly all actives have a fitted effect of over 20% in size)
# Sequence of Thyrotropin receptor (Homo sapiens) (P16473 whole entry, looked up): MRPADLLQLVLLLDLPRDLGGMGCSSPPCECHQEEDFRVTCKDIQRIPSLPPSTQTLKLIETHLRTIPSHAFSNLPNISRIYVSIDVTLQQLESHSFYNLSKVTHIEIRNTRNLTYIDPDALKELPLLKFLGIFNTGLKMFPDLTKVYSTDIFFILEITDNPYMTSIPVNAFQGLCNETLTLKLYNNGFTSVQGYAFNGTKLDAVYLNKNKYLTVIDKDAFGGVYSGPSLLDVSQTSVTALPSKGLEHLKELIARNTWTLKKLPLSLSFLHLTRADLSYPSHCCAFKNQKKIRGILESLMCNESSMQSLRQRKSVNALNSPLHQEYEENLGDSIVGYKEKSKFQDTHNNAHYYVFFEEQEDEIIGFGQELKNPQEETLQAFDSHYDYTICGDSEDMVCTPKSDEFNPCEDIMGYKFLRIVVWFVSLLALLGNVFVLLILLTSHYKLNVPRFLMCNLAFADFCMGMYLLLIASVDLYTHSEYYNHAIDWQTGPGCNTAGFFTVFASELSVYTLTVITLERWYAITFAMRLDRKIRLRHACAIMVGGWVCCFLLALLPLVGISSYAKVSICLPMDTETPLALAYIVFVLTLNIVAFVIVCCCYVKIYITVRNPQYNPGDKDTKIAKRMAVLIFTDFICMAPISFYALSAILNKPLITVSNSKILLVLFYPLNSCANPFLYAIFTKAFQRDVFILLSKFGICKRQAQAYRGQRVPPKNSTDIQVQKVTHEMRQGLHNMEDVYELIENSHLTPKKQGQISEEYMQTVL
# Procedure, shortened: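 TSHR-HEK293 cells (800/well) plated 18 h, then compounds with Ro20-1724 and TSH at 1.5 ng/mL final, 30 min at room temperature. cAMP quantified by HTRF (cAMP-d2/anti-cAMP-cryptate, 1 h); 15 concentrations in triplicate.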
# [8] = qHTS assay to identify small molecule agonists of the estrogen receptor alpha (ER-alpha) signaling pathway in the presence of an antagonist - cell viability counter screen (AID 1259386);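 note: series mostly up to about 92 µM; cells exposed to compounds for 22 h at 37 °C before the viability read; nearly all actives have a fitted effect of over 30% in size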
# Procedure, shortened: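 Read-out: CellTiter-Fluor fluorescence after 1hr reagent incubation, measured in the same wells as the luciferase readout. VM7Luc4E2 cells were exposed to 15 compound concentrations with 10.0nM ICI-182,780 for 22hr at 37C.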
# [9] = biological target: Progesterone receptor (Homo sapiens) (UniProt P06401); experiment: qHTS assay to identify small molecule agonists of the progesterone receptor (PR) signaling pathway (AID 1346784; calls by dose curve; note: nearly all actives have a fitted effect of over 30% in size; note: potency is the fitted concentration of half-maximal effect)
# Sequence of Progesterone receptor (Homo sapiens) (P06401 whole entry, looked up): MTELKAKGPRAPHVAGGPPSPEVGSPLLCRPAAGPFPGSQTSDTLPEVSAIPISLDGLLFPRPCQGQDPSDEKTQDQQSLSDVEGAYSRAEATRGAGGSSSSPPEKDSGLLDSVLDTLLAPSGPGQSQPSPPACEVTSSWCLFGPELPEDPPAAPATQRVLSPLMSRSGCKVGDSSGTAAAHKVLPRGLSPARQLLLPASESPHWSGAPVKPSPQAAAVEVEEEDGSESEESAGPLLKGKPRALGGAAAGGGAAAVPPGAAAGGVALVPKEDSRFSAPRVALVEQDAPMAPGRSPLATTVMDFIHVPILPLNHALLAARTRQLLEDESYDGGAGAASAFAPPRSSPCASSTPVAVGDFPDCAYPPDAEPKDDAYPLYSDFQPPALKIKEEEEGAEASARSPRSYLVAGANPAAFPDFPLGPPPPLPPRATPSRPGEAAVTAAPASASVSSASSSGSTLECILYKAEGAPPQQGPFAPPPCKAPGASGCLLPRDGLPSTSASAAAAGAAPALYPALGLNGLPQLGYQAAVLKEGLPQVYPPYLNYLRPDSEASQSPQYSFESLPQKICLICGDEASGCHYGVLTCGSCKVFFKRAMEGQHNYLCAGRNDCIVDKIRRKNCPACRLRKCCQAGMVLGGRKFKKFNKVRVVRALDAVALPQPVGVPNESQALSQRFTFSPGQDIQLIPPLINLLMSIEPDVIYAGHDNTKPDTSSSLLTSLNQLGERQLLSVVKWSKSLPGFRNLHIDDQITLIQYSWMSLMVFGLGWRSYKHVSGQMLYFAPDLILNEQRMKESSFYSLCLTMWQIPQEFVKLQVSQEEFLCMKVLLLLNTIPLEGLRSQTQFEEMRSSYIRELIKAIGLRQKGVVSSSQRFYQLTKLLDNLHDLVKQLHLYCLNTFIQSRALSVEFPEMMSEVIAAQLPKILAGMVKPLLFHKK
# Procedure, shortened: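 Reporter assay, GripTite PR-UAS-bla HEK 293T cells: 16 hr exposure to DMSO-dissolved compounds at 37C, 5% CO2, in steroid-depleted (2% charcoal-stripped FBS) medium; beta-lactamase measured by FRET fluorescence.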
# [10] = biological target: Progesterone receptor (Homo sapiens) (UniProt P06401); experiment: qHTS assay to identify small molecule antagonists of the progesterone receptor (PR) signaling pathway (AID 1346795; active = well fitted inhibition curve with a large enough effect in the signal ratio in the repeat runs, not every such curve was filed as active; the % refers to the signal ratio; note: potency is the fitted concentration of half-maximal effect)
# Procedure, shortened: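 Stimulus R5020 at 1 nM final; cells HEK293T PR-UAS-bla; medium with 2% charcoal-stripped FBS; compound exposure 16 hr at 37C, 5% CO2; detection by FRET beta-lactamase substrate, 2 hr, room temperature.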
# [11] = qHTS assay to identify small molecule antagonists of the progesterone receptor (PR) signaling pathway - cell viability counter screen (AID 1346798); note: series mostly up to about 92 µM; nearly all actives have a fitted effect of over 50% in size
# Procedure, shortened: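 In the same plates used for the beta-lactamase readout, cell viability of compound- and R5020-treated PR-UAS-bla HEK293T cells (16 hr, 37C) was assessed by CellTiter-Glo luminescence.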
# [12] = qHTS assay to identify small molecule antagonists of the TGF-beta/Smad signaling pathway - cell viability counter screen (AID 1346824); note: nearly all actives have a fitted effect of over 50% in size
# Procedure, shortened: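 SBE-bla HEK 293T cells, incubated overnight, then compound plus 0.25 ng/mL TGF-beta1 (stock added) for 5 hr at 37 C. Viability was read in the same wells by CellTiter-Glo luminescence after 30 min at room temperature.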
# [13] = qHTS assay to identify small molecule agonists of the TGF-beta/Smad signaling pathway (AID 1346859; active = well fitted activation curve with a large enough effect in the signal ratio in the repeat runs, not every such curve was filed as active; the % refers to the signal ratio; note: series mostly up to about 77 µM)
# Procedure, shortened: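 Screening used HEK 293T SBE-bla cells at 4,000/well. Test agents: 5 hr, 37 C. Detection: FRET substrate, 2 hr RT, then excitation 405 nm with emissions at 460 and 530 nm.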
# [14] = biological target: Thyrotropin-releasing hormone receptor (Homo sapiens) (UniProt P34981); experiment: qHTS assay to identify small molecule agonists of the thyrotropin-releasing hormone receptor (TRHR) signaling pathway (AID 1346891; calls by dose curve; note: series mostly up to about 58 µM)
# Sequence of Thyrotropin-releasing hormone receptor (Homo sapiens) (P34981 whole entry, looked up): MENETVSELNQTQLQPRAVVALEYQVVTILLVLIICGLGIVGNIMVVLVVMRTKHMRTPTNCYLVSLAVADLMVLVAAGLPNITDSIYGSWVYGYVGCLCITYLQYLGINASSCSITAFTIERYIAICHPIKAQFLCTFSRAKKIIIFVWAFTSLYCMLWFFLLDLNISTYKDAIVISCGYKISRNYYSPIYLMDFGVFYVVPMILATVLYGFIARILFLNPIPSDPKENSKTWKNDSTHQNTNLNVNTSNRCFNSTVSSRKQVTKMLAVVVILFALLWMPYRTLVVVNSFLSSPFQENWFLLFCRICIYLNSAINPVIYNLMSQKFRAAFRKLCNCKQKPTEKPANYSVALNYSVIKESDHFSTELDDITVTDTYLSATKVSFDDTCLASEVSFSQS
# Procedure, shortened: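 Readout was intracellular calcium fluorescence in TRHR-Hek293 cells. Cells were incubated 18 h, dye-loaded 2 h at 37 °C, and treated with compound in agonist mode.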
# [15] = Human pregnane X receptor (PXR) small molecule agonists, qHTS cell viability counter screen (AID 1346977); note: nearly all actives have a fitted effect of over 50% in size
# Procedure, shortened: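 In each well, the PXR reporter HepG2 line was checked for viability: CellTiter-Fluor reagent added 23hr post-dosing, fluorescence read after 1hr incubation at 37C.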
# [16] = biological target: Thyrotropin-releasing hormone receptor (Homo sapiens) (UniProt P34981); experiment: qHTS assay to identify small molecule antagonists of the thyrotropin-releasing hormone receptor (TRHR) signaling pathway (AID 1346877; active = well fitted inhibition curve with a large enough effect in the repeat runs, not every such curve was filed as active; note: series mostly up to about 51 µM)
# Procedure, shortened: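 HEK293/TRHR cells, 18 h, 37 °C; Ca2+ dye 2 h; cpd 5 min RT; TRH 1 nM final; fluorescence read 3 min, 1 s intervals; 15 concs, triplicate.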
# [17] = qHTS assay to identify small molecule agonists of the progesterone receptor (PR) signaling pathway - cell viability counter screen (AID 1346799; calls by dose curve; note: nearly all actives have a fitted effect of over 45% in size)
# Procedure, shortened: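 Multiplexed viability read: CellTiter-Glo luminescence, 30 min RT, following LiveBLAzer FRET measurement on PR-UAS-bla HEK293T cells exposed to compounds 16 hr.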
# [18] = qHTS assay to identify small molecule agonists of the TGF-beta/Smad signaling pathway - cell viability counter screen (AID 1346829); note: top concentration of the series differs between compounds; nearly all actives have a fitted effect of over 45% in size
# Procedure, shortened: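 Here the cytotoxicity of library compounds is measured in SBE-bla HEK 293T cells treated for 5 hr, using CellTiter-Glo added to wells already read for the beta-lactamase reporter.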
smiles,measurement,setting,value
C[C@@H]1CCN(C(=O)[C@H](CCCN=C(N)N)NS(=O)(=O)c2cccc3c2NC[C@H](C)C3)[C@@H](C(=O)O)C1,Potency,[1],inactive
same,Potency,[2],inactive
same,Potency,[3],inactive
same,Potency,[4],inactive
same,Potency,[5],inactive
same,outcome,[6],inactive
same,Potency,[7],inactive
same,Potency,[8],inactive
same,Potency,[9],inactive
same,Potency,[10],inactive
same,Potency,[11],inactive
same,Potency,[12],inactive
same,outcome,[13],inactive
same,outcome,[14],inactive
same,Potency,[15],inactive
CC(C)NCCCC1(C(N)=O)c2ccccc2-c2ccccc21,Potency,[1],inactive
same,Potency,[2],inactive
same,Potency,[3],inactive
same,Potency,[4],inactive
same,Potency,[5],inactive
same,outcome,[6],inactive
same,Potency,[7],inactive
same,Potency,[8],inactive
same,Potency,[9],inactive
same,Potency,[10],inactive
same,Potency,[12],inactive
same,outcome,[13],inactive
same,outcome,[16],inactive
same,outcome,[14],inactive
same,Potency,[15],inactive
C[C@](N)(Cc1ccc(O)cc1)C(=O)O,"activity change, negative = inhibition",[1],37.1% [at 8.39 µM]
same,"activity change, negative = cytotoxicity",[2],-1.36% [at 8.39 µM]
same,"activity change, negative = cytotoxicity",[3],14.6% [at 8.39 µM]
same,"activity change, negative = cytotoxicity",[4],4.19% [at 8.39 µM]
same,activation,[5],1.12% [at 8.39 µM]
same,"activity change, negative = inhibition",[7],1.98% [at 8.39 µM]
same,"activity change, negative = cytotoxicity",[8],3.17% [at 8.39 µM]
same,activation,[9],-0.125% [at 8.39 µM]
same,"activity change, negative = inhibition",[10],12.2% [at 8.39 µM]
same,"activity change, negative = cytotoxicity",[17],2.57% [at 8.39 µM]
same,"viability change, negative = cytotoxic",[12],15.7% [at 6.97 µM]
same,"activity change, negative = cytotoxicity",[18],0.568% [at 6.97 µM]
same,activation,[13],2.67% [at 6.97 µM]
same,"activity change, negative = cytotoxicity",[15],-1.21% [at 8.39 µM]
CCCN1CCCC[C@H]1C(=O)Nc1c(C)cccc1C,Potency,[1],inactive
same,Potency,[2],inactive
same,Potency,[3],inactive
same,Potency,[4],inactive
same,Potency,[7],inactive
same,Potency,[8],inactive
same,Potency,[9],inactive
same,Potency,[17],inactive
same,Potency,[12],inactive
same,outcome,[18],inactive
same,outcome,[13],inactive
same,outcome,[14],inactive
same,Potency,[15],inactive
O=c1cc(-c2ccccc2)oc2ccccc12,Potency,[1],15.3 µM (active)
same,Potency,[2],inactive
same,Potency,[3],inactive
same,Potency,[4],inactive
same,Potency,[5],2.73 µM (active) and 4.06 µM (active)
same,Potency,[8],inactive
same,Potency,[10],61.1 µM (active)
same,outcome,[13],inactive
same,outcome,[16],inactive
same,outcome,[14],inactive
same,Potency,[15],inactive
O=C[C@H](O)[C@@H](O)[C@H](O)[C@H](O)CO,Potency,[1],inactive
same,Potency,[2],inactive
same,Potency,[3],inactive
same,Potency,[4],inactive
same,Potency,[5],inactive
same,outcome,[6],inactive
same,Potency,[7],inactive
same,Potency,[8],inactive
same,Potency,[9],inactive
same,Potency,[10],inactive
same,Potency,[17],inactive
same,Potency,[12],inactive
same,outcome,[18],inactive
same,outcome,[13],inactive
same,outcome,[14],inactive
same,Potency,[15],inactive
NS(=O)(=O)c1cc(C(=O)NN2C[C@H]3[C@H]4CCC(C4)[C@H]3C2)ccc1Cl,Potency,[1],inactive
same,Potency,[2],inactive
same,Potency,[3],inactive
same,Potency,[4],inactive
same,Potency,[5],inactive
same,outcome,[6],inactive
same,Potency,[7],inactive
same,Potency,[8],inactive
same,Potency,[9],inactive
same,Potency,[10],inactive
same,Potency,[17],inactive
same,Potency,[12],inactive
same,outcome,[18],inactive
same,outcome,[13],inactive
same,outcome,[16],inactive
same,outcome,[14],inactive
same,Potency,[15],inactive
CCCCC/C=C\CCC=O,Potency,[1],inactive
same,Potency,[2],inactive
same,Potency,[3],inactive
same,Potency,[4],inactive
same,Potency,[5],inactive
same,Potency,[7],inactive
same,Potency,[8],inactive
same,Potency,[9],inactive
same,Potency,[10],inactive
same,Potency,[12],inactive
same,outcome,[18],inactive
same,outcome,[13],inactive
same,outcome,[16],inactive
same,outcome,[14],inactive
same,Potency,[15],inactive
Cc1cccc(C)c1NC(=O)C(C)N (stereo unspecified),Potency,[1],inactive
same,Potency,[2],inactive
same,Potency,[3],inactive
same,Potency,[4],inactive
same,Potency,[5],inactive
same,outcome,[6],inactive
same,Potency,[7],inactive
same,Potency,[8],inactive
same,Potency,[11],inactive
same,Potency,[12],inactive
same,outcome,[18],inactive
same,Potency,[15],inactive
COc1ccc2c(c1)c(CC(=O)OCC(=O)O)c(C)n2C(=O)c1ccc(Cl)cc1,Potency,[1],inactive
same,Potency,[2],inactive
same,Potency,[3],inactive
same,Potency,[4],inactive
same,outcome,[6],inactive
same,Potency,[7],inactive
same,Potency,[8],inactive
same,Potency,[9],inactive
same,Potency,[10],inactive
same,Potency,[17],inactive
same,Potency,[12],inactive
same,outcome,[18],inactive
same,outcome,[14],inactive
same,Potency,[15],inactive
CCCC(=O)O[C@]1(C(=O)CO)CC[C@H]2[C@@H]3CCC4=CC(=O)CC[C@]4(C)[C@H]3[C@@H](O)C[C@@]21C,Potency,[1],inactive
same,Potency,[2],inactive
same,Potency,[3],inactive
same,Potency,[4],inactive
same,outcome,[6],inactive
same,Potency,[7],inactive
same,Potency,[8],inactive
same,Potency,[9],0.841 µM (active)
same,Potency,[10],inactive
same,Potency,[11],inactive
same,Potency,[12],inactive
same,outcome,[18],inactive
same,outcome,[13],inactive
same,outcome,[16],inactive
same,outcome,[14],inactive
same,Potency,[15],inactive
Cc1c(O)cccc1O,Potency,[1],14 µM (active)
same,Potency,[2],inactive
same,Potency,[3],inactive
same,Potency,[4],inactive
same,Potency,[5],inactive
same,Potency,[8],inactive
same,Potency,[9],inactive
same,Potency,[10],inactive
same,Potency,[11],inactive
same,Potency,[17],inactive
same,Potency,[12],inactive
same,outcome,[18],inactive
same,outcome,[16],inactive
same,outcome,[14],inactive
same,Potency,[15],inactive
Nc1cc(=O)[nH]c(N)n1,Potency,[1],inactive
same,Potency,[2],inactive
same,Potency,[3],inactive
same,Potency,[4],inactive
same,Potency,[5],inactive
same,Potency,[7],inactive
same,Potency,[8],inactive
same,Potency,[9],inactive
same,Potency,[10],inactive
same,Potency,[11],inactive
same,outcome,[18],inactive
same,outcome,[13],inactive
same,outcome,[16],inactive
same,outcome,[14],inactive
same,Potency,[15],inactive
Cn1c(N)c(N=O)c(=O)n(C)c1=O,Potency,[1],inactive
same,Potency,[2],inactive
same,Potency,[3],inactive
same,Potency,[4],inactive
same,Potency,[8],inactive
same,Potency,[9],inactive
same,Potency,[17],inactive
same,Potency,[12],inactive
same,outcome,[18],inactive
same,outcome,[13],inactive
same,outcome,[16],inactive
same,outcome,[14],inactive
same,Potency,[15],inactive
